Anthrax LF prot = inhibitors of Bacillus anthracis lethal factor protease | P15917 | multiplex microsphere protease cleavage assay, LF | inhibition, % at 10 µM | 360,000 tested, 0.12% active; note: plate controls were buffer without enzyme for full effect and enzyme alone for no effect
BoNT A protease = BoNT A light chain protease inhibition; multiplex microsphere protease substrate cleavage, flow cytometry; inhibition, % at 10 µM; 360,000 tested, 0.17% active; AID 588499; note: plate controls were buffer without enzyme for full effect and enzyme alone for no effect
3CLpro inhibitor = SARS-CoV 3CLpro protease inhibition; recombinant SARS-CoV 3CLpro, quenched FRET peptide cleavage; 290,000 tested, 0.14% active; inhibition, % at 6 µM; in the data active = inhibition above about 12%
BoNT F protease = BoNT F light chain protease inhibition. Multiplex microsphere protease cleavage assay, flow cytometry. inhibition, % at 10 µM. 360,000 tested, 0.22% active; in the data active = inhibition above about 35%, passing the limit was not always enough; inconclusive = no clear call, values can overlap the other calls; note: plate controls were buffer without enzyme for full effect and enzyme alone for no effect
Bead autofluor = compound fluorescence in toxin protease inhibitor counterscreen. fluorescence intensity (no concentration beside the values). 360,000 tested, 3.1% active. compound autofluorescence counterscreen, microsphere flow cytometry; hits give high values; in the data active = fluorescence intensity above about 16000; inconclusive = no clear call, values can overlap the other calls
DUSP3 inh = DUSP3 (human) phosphatase inhibition | P51452 | recombinant VHR phosphatase, pNPP absorbance | inhibition, % at 13.3 µM | 290,000 tested, 0.52% active | AID 1654; in the data active = inhibition above about 50%
Target sequence (P51452 whole entry, looked up): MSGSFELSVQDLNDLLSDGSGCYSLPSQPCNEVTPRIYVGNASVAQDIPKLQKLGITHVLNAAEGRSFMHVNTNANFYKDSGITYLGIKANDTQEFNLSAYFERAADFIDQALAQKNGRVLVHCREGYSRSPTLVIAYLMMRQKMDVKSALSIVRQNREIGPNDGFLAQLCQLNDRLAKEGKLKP
Numbers without * were called inactive; u = inconclusive; x = not tested or not shown. An excerpt weighted towards active compounds, which were near 3.9% of everything screened. Cut-off read from the data, not from the text of the source, unless noted: active = inhibition above about 30%; inconclusive = no clear call, values can overlap the other calls; inactive = below that.

SMILES	Anthrax LF prot	BoNT A protease	3CLpro inhibitor	BoNT F protease	Bead autofluor	DUSP3 inh
CCN(CC)CC(O)CN1C(=O)NC(C)(C)C1=O (stereo not drawn)	-5	1	1	-4	3910	12
Cc1sc2ncnc(SCC(=O)NC(=O)c3cccn3C)c2c1C	8	1	2	-5	4122	-2
COc1cccc(CNS(=O)(=O)c2ccccc2Br)c1OC	1	0	x	-1	3498	x
CCOc1cc(S(=O)(=O)N2CCN(Cc3ccccc3)CC2)ccc1Br	-2	-1	-1	-40	5053	32
CCN(CC)C(=O)Oc1ccc2c(=O)c(-c3ccccc3)coc2c1	0	2	1	4	21592*	14
COc1ccc(-c2noc(CCC(=O)NCc3cccnc3)n2)cc1	1	-1	1	-4	23172*	12
Cn1c(=O)c2c(nc(SCCN3CCOCC3)n2Cc2cccc3ccccc23)n(C)c1=O	-5	0	1	0	19656*	13
CCOC(=O)N1CCN(C(=O)COc2ccc(S(=O)(=O)NCc3ccccc3)cc2)CC1	-2	-1	-5	-1	17159*	22
O=C(N/N=C/c1ccccc1Cl)c1cccc(F)c1	-3	-3	5	-4	16940*	14
CCCCn1nnnc1C1(C)CCC(=O)N1Cc1ccco1 (stereo not drawn)	-2	0	x	2	4258	x
O=C(NNC1=NCCCCC1)c1ccccc1	0	2	0	2	22558*	28
COc1ccccc1NS(=O)(=O)c1ccc2c(c1)OCCO2	-3	1	-4	1	5652	58*
CCCCC(=O)NC(=S)Nc1cccc(C(=O)O)c1	-2	1	2	2	3963	12
COc1ccc(-n2nc3c(c2NC(=O)COc2ccccc2OC)CS(=O)(=O)C3)cc1	5	0	x	1	3727	x
O=C(CSC(=S)N1CCCCC1)Nc1nc(-c2ccccc2)c(-c2ccccc2)o1	-10	1	3	2	21247*	13
CCOc1ccc(N/C=C/C(=O)c2ccc(C)cc2)c([N+](=O)[O-])c1	1	0	-1	2	2449	10
COc1cccc(NC(=S)N(CCCN2CCOCC2)C(C)c2cc3ccccc3o2)c1 (stereo not drawn)	-1	-2	2	-4	3983	28
COC(=O)c1ccccc1NC(=O)c1cc(-c2cccs2)on1	-1	1	1	2	20518*	3
COc1ccc(NC(=O)c2ccccc2Oc2ccccc2)c(OC)c1	-5	1	3	-3	2964	5
COc1ccc(NC(=O)C2CC(=O)NC(Nc3cccc(C)c3)=N2)cc1 (stereo not drawn)	0	-1	-4	-21	4406	4
O=C(COC(=O)c1cc(-c2cccs2)nn1-c1ccccc1)Nc1ccc(F)c([N+](=O)[O-])c1	-3	-1	3	-2	2019	-1
COc1ccc(NC(=O)C2(c3ccc(NC(=O)c4ccc(OC)cc4)cc3)CCCC2)cc1	-4	-1	-1	-3	2175	18
Cc1ccc(OCC(=O)Nc2ccccc2N2CCOCC2)c(C)c1	0	0	3	-6	3075	52*
Cc1ccc(C(=O)N/C(=C\c2ccc(-c3cccc([N+](=O)[O-])c3)o2)C(=O)NCCCN(C)C)cc1	-12	0	-4	-4	3765	54*
COc1cc(OC)c(C2C(C(=O)Nc3ccc(C)cc3C)=C(C)Nc3ncnn32)cc1OC (stereo not drawn)	-3	0	2	-1	23198*	19
O=C(OCC(=O)N1CCc2ccccc21)c1ccc(Cl)nc1	1	0	-1	-2	23913*	10
Cc1ccc(CCN2CC(C(=O)N3CCN(c4ccc(F)cc4)CC3)CC2=O)cc1 (stereo not drawn)	0	0	3	1	20552*	41
Cc1cc(C)cc(NS(=O)(=O)c2ccc3oc(=O)ccc3c2)c1	0	0	5	-1	23250*	14
CCCn1c(O)c(/C=C2\C=NN=C2c2ccccc2)sc1=S	0	-3	7	-8	25085*	-8
